RE007 growth inh – less growth of the S. pombe RE007 Vpr strain | 360,000 tested, 0.21% active | AID 651644 | Potency, µM (titrated, usually from 92.2 µM), for inactives: top-dose activity change, negative = less growth, usual class: inhibitors | S. pombe RE007 Vpr strain, BacTiter-Glo ATP luminescence, 24 h; active = well fitted falling curve with a large enough effect; inconclusive = small, poorly fitted or top-dose-only effect; inactive = no such curve, though single readings can be large or run the other way; also: nearly all actives have a fitted effect of over 50% in size
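Fission yeast strain RE007, carrying one chromosomally integrated HIV-1 vpr copy, was seeded at OD 0.01 in PMG+AL medium with 23 nL pinned compound. After 24 h at 30 °C and 99% humidity, viability was read by BacTiter-Glo luminescence.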
AmpC inh no detg – blocks E. coli AmpC beta-lactamase in detergent-free assay | P00811 | AmpC nitrocefin hydrolysis, absorbance 480 nm, 0.0001% Triton | Potency, µM (titrated, usually from 57.1 µM), for the others: at the highest dose activity change, negative = inhibition, hits mostly inhibitors | 330,000 tested, 0.52% active;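 also: plate controls were no compound for no effect and no enzyme for full effect; nearly all actives have a fitted effect of over 20% in size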
Target sequence (P00811 whole entry, looked up): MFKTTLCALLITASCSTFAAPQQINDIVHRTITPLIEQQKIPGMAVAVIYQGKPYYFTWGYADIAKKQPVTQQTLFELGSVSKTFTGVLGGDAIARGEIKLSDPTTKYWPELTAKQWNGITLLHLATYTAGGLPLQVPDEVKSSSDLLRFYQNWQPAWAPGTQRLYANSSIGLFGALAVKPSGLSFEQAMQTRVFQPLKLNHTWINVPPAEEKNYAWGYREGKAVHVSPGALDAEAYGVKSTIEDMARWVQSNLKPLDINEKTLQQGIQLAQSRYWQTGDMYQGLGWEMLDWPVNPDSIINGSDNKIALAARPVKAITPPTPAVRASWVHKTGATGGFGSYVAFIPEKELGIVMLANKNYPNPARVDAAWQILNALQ
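AmpC (5.3 nM in the dispensed reagent) in 20 mM phosphate pH 7.0 with 0.01% (detergent screen) or 0.0001% Triton X-100 was preincubated with compounds for 15 min at room temperature. Nitrocefin was then added from an 800 uM solution, and hydrolysis was followed at 480 nm.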
AmpC inh detg – blocks E. coli AmpC beta-lactamase in detergent assay. 370,000 tested, 0.041% active. AmpC hydrolysis of nitrocefin, absorbance 480 nm, 0.01% Triton. Potency, µM (highest dose often 114 µM), for the others: at the top dose activity change, negative = inhibition, actives largely listed as inhibitors. P00811;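 also: 0% = no-compound wells and -100% = no-enzyme wells; nearly all actives have a fitted effect of over 25% in size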
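AmpC (5.3 nM in the dispensed reagent) in 20 mM phosphate pH 7.0 with 0.01% (detergent screen) or 0.0001% Triton X-100 was preincubated with compounds for 15 min at room temperature. Nitrocefin was then added from an 800 uM solution, and hydrolysis was followed at 480 nm.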
AMA1-RON2 inh – disrupts binding of P. falciparum AMA1 to RON2; AlphaScreen AMA1-biotinylated RON2 peptide binding; Potency, µM (highest dose often 58.2 µM), for inactives: at the top dose activity change, negative = inhibition, hits mostly inhibitors; 360,000 tested, 0.2% active; AID 720542;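 also: 0% = vehicle wells and -100% = peptide control; nearly all actives have a fitted effect of over 45% in size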
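AMA1 (3D7) with his tag at 25 nM final met compounds first, then biotinylated RON2 peptide at 25 nM; detection used donor plus acceptor beads, 10 µg/mL apiece, read by AlphaScreen after 30 min at room temperature.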
Sm TGR inh – S. mansoni TGR enzyme inhibition | AID 485364 | purified TGR, DTNB reduction, TNB absorbance 405 nm | 360,000 tested, 3% active | Potency, µM (highest dose often 114 µM), for the others: at the highest dose activity change, negative = inhibition, actives largely listed as inhibitors | Q962Y6; also: nearly all actives have a fitted effect of over 60% in size
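Kinetic colorimetric format: TGR-catalysed, NADPH-driven DTNB reduction monitored via TNB absorbance. Enzyme dispensed at 20 nM; compound exposure 15 min at room temperature before reaction start.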
The depositor's hits bear a star; [ ] = dose if it differs, or a comment. Hits are enriched below; roughly 3.2% of the tested compounds scored in any of these assays. Unless noted, calls follow the shape of the dose curve; as a rule, active = well fitted curve in the direction sought with a large enough effect; inconclusive = small, poorly fitted or top-dose-only effect, or another doubt; inactive = no such curve, though single readings can be large; an effect the other way counts as inactive or inconclusive. Unless noted, % is scaled to controls: 0 for no effect and ±100 for the full control effect; potency is read from the fitted curve at half-maximal effect.

Screening O=c1ccc(N=Nc2ccccc2)ccc1O returned RE007 growth inh inconclusive, AmpC inh no detg inconclusive, AmpC inh detg -2%, AMA1-RON2 inh 0% and Sm TGR inh -3%.
For O=C(N/N=C/C=C\c1ccco1)c1cccnc1 the results were RE007 growth inh 2%, AmpC inh no detg -4%, AmpC inh detg -10%, AMA1-RON2 inh -7% and Sm TGR inh 25µM*.
COc1ccc(OC)c(N2C(=O)c3cccnc3C2=O)c1 was read as RE007 growth inh 5%, AmpC inh no detg -11%, AmpC inh detg 0%, AMA1-RON2 inh 0% and Sm TGR inh -1%.
Cc1cccc(C(=O)NC2CCN(C(=O)Nc3ccc(F)cc3)CC2)c1 was read as RE007 growth inh 5%, AmpC inh no detg -19%, AmpC inh detg inconclusive, AMA1-RON2 inh -2% and Sm TGR inh 40µM*.
Cc1ccc(CN2CCNC(=O)C2CC(=O)N(Cc2c(C)nn(C)c2C)C2CC2)o1 (centres undefined) was read as RE007 growth inh 7%, AmpC inh no detg 1%, AmpC inh detg 4%, AMA1-RON2 inh 1% and Sm TGR inh 32µM*.
O=C(O)CCc1ccc(-c2ccc(Cl)cc2)n1CCC(=O)O was read as RE007 growth inh -1%, AmpC inh no detg -2%, AmpC inh detg -8%, AMA1-RON2 inh 5% and Sm TGR inh 22µM*.
Screening COc1ccc(OCC(=O)N/N=C/C(C)=C/c2ccco2)c(Br)c1 returned RE007 growth inh -10%, AmpC inh no detg -14%, AmpC inh detg -7%, AMA1-RON2 inh -2% and Sm TGR inh 40µM*.
O=C(NCc1ccc2c(c1)OCO2)c1nc(S(=O)(=O)Cc2ccccc2)ncc1Cl was read as RE007 growth inh 1%, AmpC inh no detg -14%, AmpC inh detg 3%, AMA1-RON2 inh 1% and Sm TGR inh 3.2µM*.
Screening CC(=O)Nc1ccc(NC2=C(Cl)C(=O)c3ccccc3C2=O)cc1 returned RE007 growth inh 6%, AmpC inh no detg -20%, AmpC inh detg 17%, AMA1-RON2 inh -1% and Sm TGR inh 0.89µM*.
For CCc1ccc(N(C(=O)C(F)(F)F)C(C(=O)NC2CCCCC2)c2ccncc2)cc1 (centres undefined) the results were RE007 growth inh -9%, AmpC inh no detg 0.56µM*, AmpC inh detg 0%, AMA1-RON2 inh -7% and Sm TGR inh -2%.
For COc1ccccc1N1C(=O)c2cccc3c(C(=O)O)ccc(c23)C1=O the results were RE007 growth inh 21%, AmpC inh no detg 1%, AmpC inh detg 2%, AMA1-RON2 inh 1% and Sm TGR inh 7%.
`CCS(=O)(=O)N1CCc2cc(C(=O)N3CCN(c4cccc(C(F)(F)F)c4)CC3)ccc21` gave AmpC inh detg 16% and Sm TGR inh -5%.
Screening CC(=O)CSc1nc2c(c(=O)[nH]c(=O)n2C)n1Cc1cccc(Br)c1 returned RE007 growth inh -2%, AmpC inh no detg -9%, AmpC inh detg -12%, AMA1-RON2 inh -6% and Sm TGR inh 56µM*.
Screening CCCC(=O)NC(=S)Nc1cccc2c(O)cccc12 returned RE007 growth inh -7%, AmpC inh no detg -47%, AmpC inh detg inconclusive, AMA1-RON2 inh 30% and Sm TGR inh 14µM*.
N#Cc1ccccc1OCC(=O)N1CCN(c2ccccc2F)CC1 was read as AmpC inh detg 16% and Sm TGR inh 8%.
For S=c1[nH]nc(-c2cccs2)n1/N=C/c1cn(-c2ccccc2)nc1-c1ccccc1 the results were RE007 growth inh -6%, AmpC inh no detg 4µM*, AmpC inh detg -6%, AMA1-RON2 inh 58% and Sm TGR inh 4%.
For COc1cccc(CN(Cc2ccco2)c2cnc(S(C)(=O)=O)nc2C(=O)Nc2cccc(Cl)c2C)c1 the results were AmpC inh detg -7% and Sm TGR inh 2%.
For Cc1cccc(N2CCN(C(=O)CCc3c(C)nc4ncnn4c3C)CC2)c1C the results were AmpC inh detg -3% and Sm TGR inh 1%.
Screening CSc1cccc(NC(=O)CN(C)S(=O)(=O)c2ccc3c(c2)CCCN3C(C)=O)c1 returned AmpC inh detg 1% and Sm TGR inh 2%.
`NC(CSCc1cccc(Br)c1)C(=O)O` (centres undefined) gave RE007 growth inh -8%, AmpC inh no detg -44%, AmpC inh detg -2%, AMA1-RON2 inh 32% and Sm TGR inh 40µM*.
CCN(CC)S(=O)(=O)c1ccc2c(c1)N(CC(=O)N1CCN(c3cccc(C)c3)C(C)C1)C(=O)CO2 (centres undefined) was read as AmpC inh detg -1% and Sm TGR inh 4%.
`Cc1ccc(-c2cc(-c3ccc(F)cc3)c(C#N)c(N)n2)o1` gave RE007 growth inh inconclusive, AmpC inh no detg inconclusive, AmpC inh detg -19%, AMA1-RON2 inh 11% and Sm TGR inh 20µM*.
Screening O=[N+]([O-])c1cc(S(=O)(=O)NCCCN2CCOCC2)ccc1Cl returned RE007 growth inh 13%, AmpC inh no detg -3%, AmpC inh detg -11%, AMA1-RON2 inh 0% and Sm TGR inh 45µM*.
Screening CSc1ccc(N=Nc2c(C)[nH]n(C)c2=O)cc1 returned RE007 growth inh 2%, AmpC inh no detg 49%, AmpC inh detg -12%, AMA1-RON2 inh 14µM* and Sm TGR inh 0%.
`[O-][n+]1cccc2c(Br)cc(Br)c(O)c21` gave RE007 growth inh inconclusive, AmpC inh no detg -14%, AmpC inh detg 5%, AMA1-RON2 inh -16% and Sm TGR inh 7.9µM*.
`CN(C)c1ccc(NC2=C(Cl)C(=O)c3ccccc3C2=O)cc1` gave RE007 growth inh inconclusive, AmpC inh no detg -14%, AmpC inh detg inconclusive, AMA1-RON2 inh 7.9µM* and Sm TGR inh 8.9µM*.
Screening COc1cc(C(=O)NCCc2sc(-c3ccc(C)cc3)nc2C)cc(OC)c1OC returned AmpC inh detg 2% and Sm TGR inh 0%.
For Cc1ccccc1CNC(=O)C1CCCCN1S(=O)(=O)c1ccc(F)cc1 (centres undefined) the results were AmpC inh detg 1% and Sm TGR inh 7%.
For O=C(/C=C/c1ccccc1)CC(O)(c1ccccc1)C(F)(F)F (centres undefined) the results were RE007 growth inh -16%, AmpC inh no detg -28%, AmpC inh detg 2%, AMA1-RON2 inh -6% and Sm TGR inh 28µM*.
`COc1cc(C)ccc1OCCSc1nc2ccc(NC(=O)c3ccccc3F)cc2s1` gave AmpC inh detg 5% and Sm TGR inh 5%.
`O=C(Nc1cccc(C(F)(F)F)c1)c1cc2nc(-c3ccc4c(c3)OCO4)cc(C(F)(F)F)n2n1` gave AmpC inh detg 2% and Sm TGR inh 14%.
For CC1C2(C)OCC(C#N)(C(=N)O2)C1(C#N)C#N (centres undefined) the results were AmpC inh no detg -16%, AmpC inh detg 8% and Sm TGR inh 13µM*.

Source: PubChem BioAssay
